Values joined by “and” are separate entries in the source; they are usually repeats but may differ in a detail not shown here. Equal values may be shown once. Results filed as inconclusive are left out. Some compounds were tested as several samples or in several runs, with calls that do not always agree. Active and inactive are the calls of the source. Unless noted, calls come from the whole dose curve; as a rule, active = well fitted curve in the direction sought with a large enough effect in the repeat runs; inconclusive = weak or mixed curves; inactive = no such curve, though single readings can be large; an effect the other way counts as inactive or inconclusive.
Experiments:
[1] = molecular target: Progesterone receptor (Homo sapiens) (UniProt P06401); test: qHTS assay to identify small molecule agonists of the progesterone receptor (PR) signaling pathway (AID 1346784; calls by dose curve; note: nearly all actives have a fitted effect of over 30% in size)
Progesterone receptor (Homo sapiens), sequence (P06401 whole entry, looked up): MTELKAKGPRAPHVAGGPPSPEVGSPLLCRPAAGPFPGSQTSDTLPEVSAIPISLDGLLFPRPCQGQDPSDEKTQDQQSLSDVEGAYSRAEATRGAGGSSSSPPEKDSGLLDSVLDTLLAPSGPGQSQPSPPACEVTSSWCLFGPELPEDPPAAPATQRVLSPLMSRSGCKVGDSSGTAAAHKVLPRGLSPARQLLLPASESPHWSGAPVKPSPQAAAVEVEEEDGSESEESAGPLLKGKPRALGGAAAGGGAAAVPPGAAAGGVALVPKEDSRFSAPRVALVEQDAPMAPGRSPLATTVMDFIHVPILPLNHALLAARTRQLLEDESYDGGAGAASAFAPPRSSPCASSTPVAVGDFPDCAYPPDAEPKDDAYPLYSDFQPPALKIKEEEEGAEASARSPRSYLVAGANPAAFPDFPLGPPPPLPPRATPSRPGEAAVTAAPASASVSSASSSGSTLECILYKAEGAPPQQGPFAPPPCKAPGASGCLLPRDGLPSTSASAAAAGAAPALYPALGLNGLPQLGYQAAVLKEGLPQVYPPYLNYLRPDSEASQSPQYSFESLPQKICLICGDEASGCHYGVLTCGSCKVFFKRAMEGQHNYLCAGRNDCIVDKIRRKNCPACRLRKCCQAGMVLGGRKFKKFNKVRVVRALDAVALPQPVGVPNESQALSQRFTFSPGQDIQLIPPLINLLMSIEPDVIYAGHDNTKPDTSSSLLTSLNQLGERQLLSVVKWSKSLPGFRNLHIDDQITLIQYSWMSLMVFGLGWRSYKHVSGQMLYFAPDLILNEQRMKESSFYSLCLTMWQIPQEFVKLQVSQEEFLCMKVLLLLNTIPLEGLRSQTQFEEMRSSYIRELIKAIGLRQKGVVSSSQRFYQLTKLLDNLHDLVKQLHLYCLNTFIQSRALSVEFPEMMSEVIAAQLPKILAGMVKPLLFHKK
Summary of the method: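 Reporter assay, GripTite PR-UAS-bla HEK 293T cells: 16 hr exposure to DMSO-dissolved compounds at 37C, 5% CO2, in steroid-depleted (2% charcoal-stripped FBS) medium; beta-lactamase measured by FRET fluorescence.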

[2] = molecular target: Progesterone receptor (Homo sapiens) (UniProt P06401); test: qHTS assay to identify small molecule antagonists of the progesterone receptor (PR) signaling pathway (AID 1346795; active = well fitted inhibition curve with a large enough effect in the signal ratio in the repeat runs, not every such curve was filed as active; the % refers to the signal ratio; note: potency is the fitted concentration of half-maximal effect)
Summary of the method: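 Stimulus R5020 at 1 nM final; cells HEK293T PR-UAS-bla; medium with 2% charcoal-stripped FBS; compound exposure 16 hr at 37C, 5% CO2; detection by FRET beta-lactamase substrate, 2 hr, room temperature.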

[3] = qHTS assay to identify small molecule antagonists of the progesterone receptor (PR) signaling pathway - cell viability counter screen (AID 1346798); note: series mostly up to about 92 µM; nearly all actives have a fitted effect of over 50% in size
Summary of the method: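 In the same plates used for the beta-lactamase readout, cell viability of compound- and R5020-treated PR-UAS-bla HEK293T cells (16 hr, 37C) was assessed by CellTiter-Glo luminescence.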

[4] = qHTS assay to identify small molecule antagonists of the TGF-beta/Smad signaling pathway - cell viability counter screen (AID 1346824); note: nearly all actives have a fitted effect of over 50% in size
Summary of the method: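 Cytotoxicity counter-screen run in the same wells as the beta-lactamase Smad reporter read: CellTiter-Glo luminescence after 30 min at room temperature. HEK 293T SBE-bla cells had 5 hr compound exposure at 37 C with TGF-beta1 (0.25 ng/mL stock).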

[5] = qHTS assay to identify small molecule agonists of the TGF-beta/Smad signaling pathway - cell viability counter screen (AID 1346829); note: top concentration of the series differs between compounds; nearly all actives have a fitted effect of over 45% in size
Summary of the method: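 Tox21 qHTS format: SBE-bla HEK 293T cells treated with DMSO-dissolved compounds for 5 hr; CellTiter-Glo luminescence after 30 min at room temperature.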

[6] = qHTS assay to identify small molecule agonists of the TGF-beta/Smad signaling pathway (AID 1346859; active = well fitted activation curve with a large enough effect in the signal ratio in the repeat runs, not every such curve was filed as active; the % refers to the signal ratio; note: series mostly up to about 77 µM)
Summary of the method: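 Screening used HEK 293T SBE-bla cells at 4,000/well. Test agents: 5 hr, 37 C. Detection: FRET substrate, 2 hr RT, then excitation 405 nm with emissions at 460 and 530 nm.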

[7] = Human pregnane X receptor (PXR) small molecule agonists, qHTS cell viability counter screen (AID 1346977); note: nearly all actives have a fitted effect of over 50% in size; note: potency is the fitted concentration of half-maximal effect
Summary of the method: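 In each well, the PXR reporter HepG2 line was checked for viability: CellTiter-Fluor reagent added 23hr post-dosing, fluorescence read after 1hr incubation at 37C.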

[8] = Caspase-3/7 induction in HepG2 cells by small molecules, qHTS assay (AID 1346978); note: nearly all actives have a fitted effect of over 15% in size
Summary of the method: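 Caspase-3/7 induction was measured by Caspase-Glo 3/7 luminescence (30 min, room temperature) after a 17 hr compound exposure of wild-type HepG2 cells seeded at 2,000 per well and pre-incubated 5 hr.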

[9] = Caspase-3/7 induction in HepG2 cells by small molecules, qHTS cell viability counter screen (AID 1346981); note: nearly all actives have a fitted effect of over 30% in size; note: potency is the fitted concentration of half-maximal effect
Summary of the method: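 The parent HepG2 line is plated at 2,000 cells per well and rested 5 hr before compound pinning from DMSO stocks. Following a 16-hr treatment at 37 C, a fluorogenic live-cell substrate (CellTiter-Fluor) reports viability after 1 hr.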

[10] = qHTS assay to identify small molecule agonists of the estrogen receptor alpha (ER-alpha) signaling pathway in the presence of an antagonist - cell viability counter screen (AID 1259386);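 note: cells exposed to compounds for 22 h at 37 °C before the viability read; nearly all actives have a fitted effect of over 30% in size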; note: potency is the fitted concentration of half-maximal effect
Summary of the method: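 Steps: 5-day stripped-FBS culture; seed and incubate 24hr; add ICI-182,780 (10.0nM final); pin 15-point compound titration; incubate 22hr at 37C; add CellTiter-Fluor at 21hr; read fluorescence.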

[11] = qHTS assay to identify small molecule agonists of the progesterone receptor (PR) signaling pathway - cell viability counter screen (AID 1346799; calls by dose curve; note: nearly all actives have a fitted effect of over 45% in size)
Summary of the method: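 Multiplexed viability read: CellTiter-Glo luminescence, 30 min RT, following LiveBLAzer FRET measurement on PR-UAS-bla HEK293T cells exposed to compounds 16 hr.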

[12] = molecular target: Thyrotropin-releasing hormone receptor (Homo sapiens) (UniProt P34981); test: qHTS assay to identify small molecule antagonists of the thyrotropin-releasing hormone receptor (TRHR) signaling pathway (AID 1346877; active = well fitted inhibition curve with a large enough effect in the repeat runs, not every such curve was filed as active; note: series mostly up to about 51 µM)
Thyrotropin-releasing hormone receptor (Homo sapiens), sequence (P34981 whole entry, looked up): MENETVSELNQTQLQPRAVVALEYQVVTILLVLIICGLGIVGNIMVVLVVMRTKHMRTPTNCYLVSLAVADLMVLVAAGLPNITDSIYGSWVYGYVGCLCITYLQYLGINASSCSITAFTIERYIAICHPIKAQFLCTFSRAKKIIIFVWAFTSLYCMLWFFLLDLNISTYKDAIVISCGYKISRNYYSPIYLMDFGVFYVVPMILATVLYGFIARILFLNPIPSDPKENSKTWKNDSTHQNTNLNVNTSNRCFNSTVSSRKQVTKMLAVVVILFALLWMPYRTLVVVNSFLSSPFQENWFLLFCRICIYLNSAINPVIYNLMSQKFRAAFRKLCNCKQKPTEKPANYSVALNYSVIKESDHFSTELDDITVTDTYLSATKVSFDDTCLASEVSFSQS
Summary of the method: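 Human TRHR in HEK293 cells; inhibition of the intracellular calcium rise triggered by 1 nM TRH was followed by fluorescence over 3 min. Compounds were run at 15 concentrations, three replicates each.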

[13] = molecular target: Thyrotropin-releasing hormone receptor (Homo sapiens) (UniProt P34981); test: qHTS assay to identify small molecule agonists of the thyrotropin-releasing hormone receptor (TRHR) signaling pathway (AID 1346891; calls by dose curve; note: series mostly up to about 58 µM)
Summary of the method: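 Readout was intracellular calcium fluorescence in TRHR-Hek293 cells. Cells were incubated 18 h, dye-loaded 2 h at 37 °C, and treated with compound in agonist mode.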

[14] = Caspase-3/7 induction in CHO-K1 cells by small molecules, qHTS assay (AID 1346980); note: nearly all actives have a fitted effect of over 15% in size
Summary of the method: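 Luminescent Caspase-Glo 3/7 read (30min, room temperature) quantified apoptosis induction. Cells were wild-type CHO-K1, treated with compound for 17hr at 37 C and 5% CO2.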

[15] = molecular target: Nuclear receptor subfamily 1 group I member 2 (Homo sapiens) (UniProt O75469); test: Human pregnane X receptor (PXR) small molecule agonists, qHTS assay (AID 1346982); note: nearly all actives have a fitted effect of over 35% in size; note: potency is the fitted concentration of half-maximal effect
Nuclear receptor subfamily 1 group I member 2 (Homo sapiens), sequence (O75469 whole entry, looked up): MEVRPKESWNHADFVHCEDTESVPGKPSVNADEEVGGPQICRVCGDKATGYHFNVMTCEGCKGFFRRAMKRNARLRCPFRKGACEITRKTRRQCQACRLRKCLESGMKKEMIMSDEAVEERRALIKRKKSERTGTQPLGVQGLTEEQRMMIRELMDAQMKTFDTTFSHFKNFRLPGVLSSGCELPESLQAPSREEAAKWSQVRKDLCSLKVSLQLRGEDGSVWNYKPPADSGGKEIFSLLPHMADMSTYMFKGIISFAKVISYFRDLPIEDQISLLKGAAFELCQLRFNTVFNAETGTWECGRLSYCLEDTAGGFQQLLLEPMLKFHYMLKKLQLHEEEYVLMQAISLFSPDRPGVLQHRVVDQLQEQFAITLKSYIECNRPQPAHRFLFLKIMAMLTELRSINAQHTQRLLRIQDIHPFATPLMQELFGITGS
Summary of the method: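 After plating in 5% charcoal-stripped FBS and a 5 hr rest, PXR-Luc HepG2 cells received compounds in DMSO. Following 24 hr at 37 C, ONE-Glo was added and light output read.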

[16] = Caspase-3/7 induction in CHO-K1 cells by small molecules, qHTS cell viability counter screen (AID 1346979); note: nearly all actives have a fitted effect of over 35% in size; note: potency is the fitted concentration of half-maximal effect
Summary of the method: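 Following a 5hr settling period, CHO-K1 cells at 1,500 per well received DMSO-dissolved compounds. Cell viability was quantified 16hr later by CellTiter-Fluor fluorescence, measured after 1hr with reagent at 37C.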

[17] = molecular target: Nuclear receptor subfamily 1 group I member 2 (Rattus norvegicus) (UniProt Q9R1A7); test: Rat pregnane X receptor (rPXR) activation by small molecules, qHTS assay (AID 1346983); conditions: rPXR luciferase reporter cells, One-Glo luminescence, 24 h; stronger effect = higher value; note: nearly all actives have a fitted effect of over 20% in size
Nuclear receptor subfamily 1 group I member 2 (Rattus norvegicus), sequence (Q9R1A7 whole entry, looked up): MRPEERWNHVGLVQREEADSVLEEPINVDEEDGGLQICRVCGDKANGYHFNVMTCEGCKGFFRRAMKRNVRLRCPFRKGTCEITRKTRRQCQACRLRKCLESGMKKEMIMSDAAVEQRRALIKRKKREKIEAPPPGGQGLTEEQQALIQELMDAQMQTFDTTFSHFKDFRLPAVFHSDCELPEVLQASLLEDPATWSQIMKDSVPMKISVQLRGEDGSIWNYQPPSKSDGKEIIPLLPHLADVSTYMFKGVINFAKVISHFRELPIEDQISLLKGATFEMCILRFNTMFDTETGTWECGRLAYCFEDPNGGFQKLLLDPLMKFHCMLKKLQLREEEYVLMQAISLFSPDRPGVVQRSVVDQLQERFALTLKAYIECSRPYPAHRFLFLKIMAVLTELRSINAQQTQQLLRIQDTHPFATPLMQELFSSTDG
Summary of the method: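 Luminescent readout (One-Glo luciferase, 30 min room temperature) followed 24 hr compound treatment at 37 C of rPXR cells plated 2,000 per well and preincubated 5hr; qHTS format with compounds delivered in DMSO.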

[18] = molecular target: Nuclear receptor subfamily 1 group I member 2 (Homo sapiens) (UniProt O75469); test: CYP3A4 induction through human pregnane X receptor (PXR) by small molecules, qHTS assay (AID 1346984); note: nearly all actives have a fitted effect of over 40% in size; note: potency is the fitted concentration of half-maximal effect
Summary of the method: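 Human PXR activation is tracked via CYP3A4 promoter-luciferase in DPX-2 (HepG2) cells. Compounds treat cells for 24hr at 37C, and luminescence is read after One-Glo.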

[19] = molecular target: Nuclear receptor subfamily 1 group I member 2 (Homo sapiens) (UniProt O75469); test: Human pregnane X receptor (PXR) activation by small molecules, qHTS assay (AID 1346985); note: nearly all actives have a fitted effect of over 40% in size; note: potency is the fitted concentration of half-maximal effect
Summary of the method: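 DPX-2 cells (HepG2 co-transfected with a PXR response element and a CYP3A4-promoter luciferase construct) were seeded at 2,000 per well, rested 5 hr at 37C, then exposed to DMSO-dissolved compounds for 24 hr. Activation was read as luciferase luminescence.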
% is set by controls: 0 for no effect and ±100 for the full control effect.

Oc1ccc2c3c1O[C@H]1[C@@H](O)C=C[C@H]4[C@@H](C2)NCC[C@@]341
inactive: Potency [1] | Potency [2] | Potency [3] | outcome [4] | Potency [5] | outcome [6] | Potency [7] | outcome [8] | Potency [9]

O=C/C=C/c1ccco1
inactive: Potency [10] | Potency [1] | Potency [2] | Potency [3] | Potency [11] | outcome [4] | Potency [5] | outcome [6] | Potency [12] | outcome [13] | Potency [7] | outcome [8] | outcome [14] | Potency [9] | Potency [15]

OCC(Cl)CCl (stereo unspecified)
inactive: Potency [10] | Potency [1] | Potency [3] | outcome [4] | Potency [5] | outcome [6] | Potency [12] | outcome [13] | Potency [7] | outcome [8] | Potency [16] | outcome [14] | Potency [9] | Potency [15]

N[C@@H](Cc1ccc(Oc2cc(I)c(O)c(I)c2)c(I)c1)C(=O)O
inactive: Potency [10] | Potency [1] | Potency [3] | outcome [4] | outcome [6] | Potency [12] | outcome [13] | Potency [7] | outcome [8] | Potency [16] | outcome [14] | Potency [9] | max activation [17] -1.02% | Potency [19]
active: Potency [18] 14.1 µM

CCNP(=S)(OC)O/C(C)=C/C(=O)OC(C)C (stereo unspecified)
inactive: Potency [10] | Potency [1] | Potency [3] | Potency [5] | outcome [6] | Potency [12] | outcome [13] | Potency [7] | outcome [8] | Potency [16] | outcome [14] | Potency [9]

COc1ccc(CN2CCNCC2)c(OC)c1OC
inactive: Potency [10] | Potency [1] | Potency [2] | Potency [3] | outcome [4] | Potency [5] | outcome [6] | Potency [12] | outcome [13] | Potency [7] | outcome [8] | outcome [14] | Potency [9]

O=C(O)C(Cl)Br (stereo unspecified)
inactive: Potency [10] | Potency [1] | Potency [2] | Potency [3] | Potency [11] | outcome [4] | Potency [5] | outcome [6] | Potency [12] | outcome [13] | Potency [7] | outcome [8] | Potency [16] | outcome [14] | Potency [9] | Potency [15]

CN1COCN(Cc2cnc(Cl)s2)/C1=N\[N+](=O)[O-]
inactive: Potency [10] | Potency [1] | Potency [2] | Potency [3] | Potency [11] | Potency [5] | outcome [6] | Potency [12] | outcome [13] | Potency [7] | outcome [8] | Potency [16] | Potency [9]

BrCC1CO1 (stereo unspecified)
inactive: Potency [10] | Potency [1] | Potency [2] | Potency [3] | outcome [4] | Potency [5] | outcome [6] | Potency [12] | outcome [13] | Potency [7] | outcome [8] | Potency [16] | Potency [9]

CC[C@@H](CO)NC(=O)[C@@H]1C=C2c3cccc4c3c(cn4C)C[C@H]2N(C)C1
inactive: Potency [10] | Potency [1] | Potency [2] | Potency [3] | Potency [11] | outcome [4] | Potency [5] | outcome [6] | Potency [12] | outcome [13] | Potency [7] | outcome [8] | outcome [14] | Potency [9] | max activation [17] 4.36% | Potency [18] | Potency [19]

CC(C)(C)c1cc(O)ccc1O
inactive: Potency [10] | Potency [1] | Potency [2] | outcome [4] | Potency [5] | outcome [6] | Potency [12] | outcome [13] | Potency [7] | outcome [8] | outcome [14] | Potency [9] | max activation [17] -1.85%

CC1=C2[C@H]3OC(=O)[C@@H](C)[C@@H]3CC[C@@]2(C)C=CC1=O
inactive: Potency [10] | Potency [1] | Potency [3] | Potency [11] | outcome [4] | Potency [5] | outcome [6] | Potency [12] | outcome [13] | Potency [7] | outcome [8] | Potency [16] | outcome [14] | Potency [9] | max activation [17] 8.61%
active: Potency [15] 7.5 µM | Potency [18] 11.2 µM | Potency [19] 2.82 µM

CCN(CC)C1CCCCC1
inactive: Potency [10] | Potency [1] | Potency [3] | outcome [4] | Potency [5] | outcome [6] | Potency [12] | outcome [13] | Potency [7] | outcome [8] | Potency [16] | outcome [14] | Potency [9] | Potency [15]

C[C@H](CN1CCOCC1)C(C(=O)N1CCCC1)(c1ccccc1)c1ccccc1
active: Potency [7] 83.4 µM
inactive: Potency [10] | Potency [1] | Potency [3] | Potency [11] | outcome [4] | Potency [5] | outcome [6] | Potency [12] | outcome [13] | outcome [8] | Potency [16] | outcome [14] | Potency [9]

CN(C)C1CCCCC1
inactive: Potency [10] | Potency [1] | Potency [2] | Potency [3] | outcome [4] | outcome [6] | Potency [12] | outcome [13] | Potency [7] | outcome [8] | Potency [16] | outcome [14] | Potency [9] | Potency [15]

C=C(Cl)CSC(=S)N(CC)CC
inactive: Potency [10] | Potency [1] | Potency [3] | Potency [11] | outcome [4] | Potency [5] | outcome [6] | Potency [7] | outcome [8] | Potency [16] | outcome [14] | Potency [9] | Potency [15]

CC(C)(C1CCC(O)CC1)C1CCC(O)CC1 (stereo unspecified)
active: Potency [2] 27.3 µM
inactive: Potency [10] | Potency [1] | Potency [11] | outcome [4] | Potency [5] | outcome [6] | Potency [7] | outcome [8] | Potency [16] | Potency [9]

Cc1ccc2cc(C)ccc2c1
inactive: Potency [10] | Potency [1] | Potency [3] | Potency [11] | outcome [4] | Potency [5] | outcome [6] | Potency [12] | outcome [13] | Potency [7] | outcome [8] | Potency [16] | outcome [14] | Potency [9] | Potency [15]

C[C@H]1CCCC(=O)CCC/C=C/c2cc(O)cc(O)c2C(=O)O1
active: Potency [2] 5.02 µM | Potency [7] 52.5 µM | Potency [16] 46.8 µM and 22.4 µM | Potency [9] 46.8 µM and 22.4 µM
46.8 µM (active) and inactive: Potency [10]
inactive: outcome [4] | Potency [5] | outcome [6] | Potency [12] | outcome [13] | outcome [8] | outcome [14]

From PubChem BioAssay (Tox21)
